From PubChem BioAssay AID2014 (Sanford-Burnham Center for Chemical Genomics, 2009) come the findings set out here.

About 3,000 (1%) of roughly 290,000 compounds were called active. The rule behind the calls is not given here. The list comes from a sample in which actives are over-represented; it also holds similar structures and randomly drawn compounds.

This experiment deals with Polyadenylate-binding protein 1 (Homo sapiens) (UniProt P11940). The experiment in a line: blockers of PABP interaction with poly(A) – biochemical, fluorescence polarization, uHTS, primary screen (AID 2014).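 Note: calls also rest on retests at 20 µM and on dose response follow-up.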 The settings on record: PABP-poly(A) RNA binding, stronger effect = higher value. On the technique in general: Fluorescence polarisation rises when a labelled molecule tumbles more slowly, as on binding a larger partner.
Sequence of Polyadenylate-binding protein 1 (Homo sapiens) (P11940 whole entry, looked up): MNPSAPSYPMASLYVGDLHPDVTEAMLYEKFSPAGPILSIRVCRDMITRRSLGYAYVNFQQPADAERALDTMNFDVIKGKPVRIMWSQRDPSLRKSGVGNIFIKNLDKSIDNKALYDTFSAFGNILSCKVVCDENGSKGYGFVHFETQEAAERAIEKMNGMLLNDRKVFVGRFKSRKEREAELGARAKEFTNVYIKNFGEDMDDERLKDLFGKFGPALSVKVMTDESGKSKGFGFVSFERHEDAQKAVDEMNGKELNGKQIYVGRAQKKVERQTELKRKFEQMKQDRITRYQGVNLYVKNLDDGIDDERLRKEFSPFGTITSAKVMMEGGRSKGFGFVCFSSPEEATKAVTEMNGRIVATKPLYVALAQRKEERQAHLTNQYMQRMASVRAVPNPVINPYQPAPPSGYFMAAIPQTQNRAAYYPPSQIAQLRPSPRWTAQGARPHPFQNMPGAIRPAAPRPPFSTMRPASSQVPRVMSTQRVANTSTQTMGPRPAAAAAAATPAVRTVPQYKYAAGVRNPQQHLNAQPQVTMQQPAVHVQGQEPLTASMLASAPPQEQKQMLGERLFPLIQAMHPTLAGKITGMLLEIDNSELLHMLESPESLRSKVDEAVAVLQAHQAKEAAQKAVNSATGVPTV

As usually defined, the inhibition is the relative decrease from the control value, in per cent. On to `O=C(CSCc1ccccc1)N1CCc2ccccc21`, for which, where the note is “at 35 µM”, the inhibition is 2.2% (inactive).
Same read-out and setting: for `C/C(=N\NC(=O)CC(C)C)c1c(C(F)(F)F)[nH]n(-c2nc3ccccc3s2)c1=O` the value was -1.1% (inactive).
Consider `COc1ccc(C(CNCC(=O)Nc2ccccc2F)N(C)C)cc1` (configuration not stated), for which the inhibition (at 35 µM) was -7.5% (inactive).
For the compound `COc1ccc(Cc2nc3ccc(C(=O)NCC4CCOCC4)cc3o2)cc1OC`, the inhibition (at 35 µM) is 11.1% (inactive).
Still for that read-out and setting: for `Cc1ccc(Cn2c(C)nc3c(c2=O)c2nc4ccccc4nc2n3Cc2ccco2)cc1` the value was 17.9% (inactive).
Regarding `CC(/C=N/NC(=O)c1cc(-c2ccc3ccccc3c2)n[nH]1)=C\c1ccco1`, the inhibition is 9.9% (inactive) (at 35 µM) and 8.9% (confirmation repeats, at 20 µM).
As to `COc1ccc(/C=N/OCc2ccccc2C#N)c(OC)c1`, the inhibition (at 35 µM) is 12.1% (inactive).
`COc1ccc(CNC(=O)CN(Cc2ccccc2Cl)C(=O)c2csnn2)cc1`: where the note is “at 35 µM”, the inhibition is 4.9% (inactive).
On to `Cc1ccc(N=C2NC(=O)/C(=C/C=C/c3ccco3)S2)cc1C`, for which the inhibition was -2.9% (active) (at 35 µM) and 92% (confirmation repeats, at 20 µM).
Consider `CCOC(=O)C1(Cc2ccccc2C)CCCN(C(=O)CCc2c(C)noc2C)C1` (configuration not stated), for which, for the setting “at 35 µM”, the inhibition was 2.2% (inactive).
Still for that read-out and setting: for `COc1ccc(NC(=O)C(CC(C)C)NC(=O)C2CCC(C)CC2)cc1` (configuration not stated) the value was -2.9% (inactive); for `CCc1ccc(Nc2ncc3c(n2)CC(c2ccco2)CC3=O)cc1` (configuration not stated), 6.2% (inactive).
For `Cc1cccc(C)c1NC(=O)CSc1nc2c([nH]1)c(=O)n(C)c(=O)n2C`, the inhibition (at 35 µM) was 1% (inactive).
Same read-out and setting: for `Cc1cc(/C=C2\SC(=Nc3ccc(N4CCOCC4)cc3)N(C)C2=O)c(C)n1-c1cccnc1` the value was 0.7% (inactive); for `Cc1c(C(=O)N2CCN(c3ccc(F)cc3)CC2)oc2c1C(=O)CCC2`, 5.7% (inactive); for `Cc1ccc(NC(=O)Cc2nnc(SCC(=O)Nc3nncs3)n2C)cc1`, -10.3% (inactive).
The same measure, in the same setting: as for `c1coc(-c2nc3nc4ccccc4n3nc2-c2ccco2)c1`, the figure is 63.7% (active); as for `CC(C)=N/N=C1/NC(=O)C(Cc2ccccc2)S1` (configuration not stated), 4.2% (inactive).
Regarding `CCc1nnc(NC(=O)Cc2cccs2)s1`, the inhibition (at 35 µM) is 10.4% (inactive).
As to `Cc1cccc(OCC(O)Cn2c(N3CCCCC3)nc3c2c(=O)[nH]c(=O)n3C)c1` (configuration not stated), the inhibition (at 35 µM) was -7.3% (inactive).
In the case of `CCCc1ccc(OCCNC(=O)c2ccccc2Br)cc1`, for the setting “at 35 µM”, the inhibition is 1.2% (inactive).
Take `Cn1c(N)cc(-c2ccc(F)cc2)c(C#N)c1=O`: the inhibition by setting is: (at 35 µM) 59.1% (active); (confirmation repeats, at 20 µM) 69.9%.
For the compound `CCN1CCN(CCNC(=O)c2ccc(/C=C3/Sc4ccccc4N(Cc4cccc(C)c4)C3=O)cc2)CC1`, the inhibition is, setting by setting: (at 35 µM) 60.2% (active); (confirmation repeats, at 20 µM) 75.8%.
For `CCC(CC)c1nnc(NC(=O)/C=C/c2ccco2)s1` the same measures were 10% (inactive) and 1.7%.
As for `CCOc1cc(/C=N/Nc2cc(C)nc3ccc(C)cc23)ccc1O`, under “at 35 µM”, the inhibition was -6.9% (inactive).
Consider `COc1ccccc1CNS(=O)(=O)CC12CCC(CC1=O)C2(C)C` (configuration not stated), for which the inhibition (at 35 µM) was 3.9% (inactive).
For `COc1ccc(N=C(C)c2sc3ccccc3c2O)cc1`, the inhibition (at 35 µM) is -3.8% (inactive).
Same read-out and setting: for `Cc1nc(-c2ccc(F)cc2)c(CC(=O)N2CCN(S(=O)(=O)c3ccc(F)cc3)CC2)s1` the value was 6.2% (inactive); for `Cc1ccc(C)n1C(Cc1ccccc1)C(=O)O` (configuration not stated), 69.6% (active).
Regarding `CCC1(CC)Cc2ccccc2-c2nc(CCl)[nH]c(=O)c21`, the inhibition (at 35 µM) was -1.7% (inactive).
`COc1ccc(C(C)=O)cc1CSc1nc2nc(C)cc(C)n2n1`: the inhibition (at 35 µM) is -7.3% (inactive).
As to `Fc1cc(F)c2nc(N3CCOCC3)sc2c1`, the inhibition (at 35 µM) was 6.9% (inactive).
As for `COc1ccc(Nc2cc(Cl)ccc2C(=O)O)cn1`, the inhibition by setting is: (at 35 µM) 72.3% (active); (confirmation repeats, at 20 µM) 106%.
`Cc1ccc(C(=O)O)cc1-c1ccc(/C=C2\SC(=O)N(CC(=O)Nc3ccc4c(c3)OCO4)C2=O)o1`: the inhibition (at 35 µM) was 62.5% (active).
For the compound `COCc1cc(=O)n2[nH]c(C)c(-c3ccccc3)c2n1`, the inhibition (at 35 µM) is 8.4% (inactive).
On to `O=Cc1cn(-c2ccccc2)nc1-c1ccccn1`, for which the inhibition (at 35 µM) was -6.6% (inactive).
Consider `COC(=O)c1cnn2c(C(F)(F)F)cc(-c3ccco3)nc12`, for which, where the note is “at 35 µM”, the inhibition is 23.9% (inactive).
For the compound `Cc1cccc(NC(=O)c2sc3nc(N4CCOCC4)c4c(c3c2N)CCCC4)c1`, the inhibition (at 35 µM) is 4.1% (inactive).
The same measure, in the same setting: for `CCc1ccccc1NC(=O)c1cc(-c2ccc3c(c2)OCO3)on1` the value was 3.5% (inactive).
For `Cc1ccc(OCC(=O)NC(C)c2ccccc2)c([N+](=O)[O-])n1` (configuration not stated), the inhibition is, setting by setting: (at 35 µM) 51.1% (inactive); (confirmation repeats, at 20 µM) -6.6%.
Take `COC(=O)c1sccc1NC(=O)COc1ccc(Cl)cc1`: the inhibition reads like this: (at 35 µM) 81% (active); (confirmation repeats, at 20 µM) 58.4%.
Regarding `Cn1c(=O)n(C)c2cc(C(=O)Nc3ccc4c(c3)OCO4)ccc21`, under “at 35 µM”, the inhibition is 9.8% (inactive).
As to `Cc1cc(=O)oc(C)c1C(=O)NCCN(C)Cc1ccccc1`, the inhibition (at 35 µM) was -13.8% (inactive).
In the case of `CC(=O)Cn1cnc2c(cnn2-c2ccccc2)c1=O`, the inhibition (at 35 µM) was -4.8% (inactive).
As to `CCOc1cccc(=O)c2c(C)n(CC3CCCO3)c(C)c12` (configuration not stated), the inhibition (at 35 µM) is 92.6% (active).
Turning to `O=C(CN1CCC(O)(c2cccc(C(F)(F)F)c2)CC1)NCCc1ccccc1`, for the setting “at 35 µM”, the inhibition is -5% (inactive).
Still for that read-out and setting: for `CC(=O)NS(=O)(=O)c1ccc2c(c1)Cc1cc(S(=O)(=O)NC(C)=O)ccc1-2` the value was 6% (inactive).
On to `CCOc1ccc(N(CC)S(=O)(=O)c2cccc3nsnc23)cc1`, for which the inhibition runs as follows: (at 35 µM) 51% (inactive); (confirmation repeats, at 20 µM) 37.2%.
